Measurements reported in PubChem BioAssay (NCATS).
Several values for one entry are separate records, joined by “and”; a condition that tells them apart may be missing. Equal values may be shown once. Records with an inconclusive call do not appear. Activity calls are given as the source filed them. Unless noted, calls follow the shape of the dose curve; as a rule, active = well fitted curve in the direction sought with a large enough effect; inconclusive = small, poorly fitted or top-dose-only effect, or another doubt; inactive = no such curve, though single readings can be large; an effect the other way counts as inactive or inconclusive.

Key:
[1] = Cell Viability - N2a (AID 540); details: N2a mouse neuroblastoma cell viability; activity change, negative = cytotoxicity: at 92.2 µM (top of the series);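 also: plate controls were DMSO alone for no effect and tamoxifen control for full effect; nearly all actives have a fitted effect of over 45% in size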
Outline: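 Cytotoxicity was scored as loss of cellular ATP in N2a cells, a mouse neuroblastoma line. Compounds are applied in a qHTS concentration series for 40 hr at 37 °C.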

[2] = Cell Viability - NIH 3T3 (AID 541); details: NIH 3T3 cell viability, qHTS; activity change, negative = cytotoxicity: at 92.2 µM (top of the series);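 also: plate controls were DMSO alone for no effect and tamoxifen positive control for full effect; nearly all actives have a fitted effect of over 25% in size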
Outline: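 Cells seeded at 1000/well, rested 5 hr at 37 °C, then dosed and incubated 40 hr at 37 °C. CellTiter-Glo added, 20 min room temperature, luminescence read. AC50 by Hill fit.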

[3] = Cell Viability - HUV-EC-C (AID 542); also: % is scaled to controls: 0 for no effect and ±100 for the full control effect; nearly all actives have a fitted effect of over 35% in size
Outline: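 Cells were seeded at 1000 per well and incubated 5 hr at 37 °C before compound addition. After 40 hr at 37 °C, CellTiter-Glo reagent was added for 20 min and luminescence read. AC50 values came from Hill-equation modelling.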

[4] = Cell Viability - H-4-II-E (AID 543); also: % is scaled to controls: 0 for no effect and ±100 for the full control effect; nearly all actives have a fitted effect of over 35% in size
Outline: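 Cells seeded at 1500 per well and rested 5 hr; compounds added; 40 hr incubation at 37 °C; CellTiter-Glo added, 20 min at room temperature; luminescence read. Hill-equation fits gave AC50.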

[5] = Cell Viability - SH-SY5Y (AID 544); also: nearly all actives have a fitted effect of over 55% in size
Outline: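 Cells were plated at 1500 per well and allowed 5 hr at 37 °C. Compounds were added across a concentration range and incubated 40 hr at 37 °C. CellTiter-Glo was added for 20 min at room temperature before luminescence reading.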

[6] = Cell Viability - Renal Proximal Tubule (AID 545); details: renal proximal tubule cells viability, primary cells of rat origin; at 91.7 µM (top of the series); also: nearly all actives have a fitted effect of over 40% in size
Outline: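 Rat renal proximal tubule primary cells, 1000/well, exposed to compounds for 40 hr at 37 °C in complete medium; cellular ATP read by CellTiter-Glo luminescence. AC50 from concentration-response fitted with standard Hill equation.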

[7] = Cell Viability - Mesenchymal (AID 546); details: mesenchymal cells viability, qHTS; activity change, negative = cytotoxicity: at 91.7 µM (top of the series);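 also: cells exposed to compound for 40 hours before reading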
Outline: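 In this qHTS cytotoxicity format, glomerulus-derived human mesenchymal kidney cells received compound for 40 hr, then luciferase-based ATP quantitation. Concentration-response data were fitted with the Hill equation.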

[8] = Cellular Toxicity (caspase-3) HepG2 (AID 654);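 also: cells exposed to compound for 16 hours before reading; 0% = DMSO alone and 100% = caspase signal from 100 µM tamoxifen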
Outline: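 Caspase 3/7 activation in HepG2 is measured as rising luminescence after a 16 hr treatment at 37 °C. Values are scaled between DMSO basal and 100 uM tamoxifen, and AC50 is fitted with the Hill equation.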

[9] = Cellular Toxicity (caspase-3) Jurkat (AID 655); details: Jurkat caspase-3 activation, luminescence, DMSO = 0%, tamoxifen = 100%; at 92.2 µM (top of the series);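 also: cells exposed to compound for 16 h at 37 °C before reading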
Outline: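 Jurkat cells (5000/well) in complete medium exposed 16 h at 37 C; caspase-3/7 activity read by Caspase-Glo luminescence after 20 min at room temperature. Normalized to DMSO and 100 uM tamoxifen; AC50 from Hill fits.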

[10] = Cellular Toxicity (caspase-3) HUV-EC-C (AID 656)
Outline: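 HUV-EC-C cells (1000/well) in complete medium, compound-treated 16 h at 37 °C; caspase-3/7 activity read by Caspase-Glo 3/7 luminescence. Normalized to DMSO (basal) and 100 uM tamoxifen (100%); AC50 from Hill-equation concentration-response fits.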

[11] = Cellular Toxicity (caspase-3) SHSY5Y (AID 657)
Outline: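 SH-SY5Y human neuroblastoma cells, 1500/well, exposed to compound for 16 hours at 37 °C in complete medium. Caspase-3/7 activity read by Caspase-Glo luminescence after 1 hr at room temperature, normalized to DMSO and 10 uM staurosporine; AC50 from Hill fit.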

[12] = Cellular Toxicity (caspase-3) BJ (AID 658);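 also: 0% = DMSO basal and 100% = 10 µM staurosporine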
Outline: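 Plated BJ cells (1000/well) rested 5 hr, received compound for 16 hr at 37 °C, then Caspase-Glo 3/7 reagent for 1 hr at room temperature before luminescence reading.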

[13] = Cellular Toxicity (caspase-3) MRC-5 (AID 659);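 also: 0% = DMSO basal and 100% = 10 µM staurosporine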
Outline: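 Apoptosis readout in MRC-5 cells: luciferase light generated after caspase 3/7 cleaves a peptide-aminoluciferin substrate, measured post 16 hr compound incubation at 37 °C.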

[14] = Cellular Toxicity (caspase-3) Mesangial (AID 660);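 also: cells exposed to compound for 16 h before the caspase read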
Outline: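 Seed cells derived from normal human renal glomeruli, incubate 5 h, add compounds across concentrations and incubate 16 h at 37 °C. Caspase 3/7 activation is then quantified by luciferase light, with AC50 derived by Hill modeling.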

[15] = target: Glucocorticoid receptor (Homo sapiens) (UniProt P04150); experiment: qHTS assay for small molecule antagonists of glucocorticoid receptor signaling (AID 588533; active = well fitted inhibition curve with a large enough effect in the signal ratio, with a control signal flat, not every such curve was filed as active; the % refers to the signal ratio;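 also: cells stimulated with 2 nM dexamethasone as agonist; % is scaled to controls: 0 for no effect and ±100 for the full control effect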)
Chain of Glucocorticoid receptor (Homo sapiens) (P04150 whole entry, looked up): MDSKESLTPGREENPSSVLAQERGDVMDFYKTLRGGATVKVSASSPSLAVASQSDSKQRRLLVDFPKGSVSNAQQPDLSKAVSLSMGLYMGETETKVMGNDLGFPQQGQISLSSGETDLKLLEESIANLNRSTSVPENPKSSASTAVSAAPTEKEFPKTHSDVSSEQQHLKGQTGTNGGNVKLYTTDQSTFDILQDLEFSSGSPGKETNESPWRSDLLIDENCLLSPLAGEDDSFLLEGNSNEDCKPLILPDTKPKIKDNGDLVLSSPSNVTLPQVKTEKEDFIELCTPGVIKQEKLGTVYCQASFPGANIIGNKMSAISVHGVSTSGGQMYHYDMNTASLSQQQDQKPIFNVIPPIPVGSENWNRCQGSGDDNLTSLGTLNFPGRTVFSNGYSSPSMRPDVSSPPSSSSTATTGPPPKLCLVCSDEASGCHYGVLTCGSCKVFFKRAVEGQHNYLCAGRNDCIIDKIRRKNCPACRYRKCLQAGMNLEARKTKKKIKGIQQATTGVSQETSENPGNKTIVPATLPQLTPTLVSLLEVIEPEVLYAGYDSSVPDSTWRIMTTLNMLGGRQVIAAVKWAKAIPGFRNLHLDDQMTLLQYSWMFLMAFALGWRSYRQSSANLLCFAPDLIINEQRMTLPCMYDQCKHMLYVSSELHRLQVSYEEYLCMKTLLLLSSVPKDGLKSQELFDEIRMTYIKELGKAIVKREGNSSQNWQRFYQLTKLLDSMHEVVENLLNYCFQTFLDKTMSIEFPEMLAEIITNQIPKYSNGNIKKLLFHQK
Outline: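 Antagonist-mode qHTS: compound titrations added to GRE-bla HeLa cells, then dexamethasone 2 nM final; 18 h, 37 C. CCF4 FRET fluorescence normalized to dexamethasone and DMSO; IC50 from Hill fit.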

[16] = target: Peroxisome proliferator-activated receptor gamma (Homo sapiens) (UniProt P37231); experiment: qHTS assay for small molecule antagonists of peroxisome proliferator-activated receptor gamma signaling (AID 588537; active = well fitted inhibition curve with a large enough effect in the signal ratio, with a control signal flat, not every such curve was filed as active; the % refers to the signal ratio;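 also: reporter cells co-stimulated with 50 nM rosiglitazone agonist during compound treatment; % of control where 0% means no effect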)
Chain of Peroxisome proliferator-activated receptor gamma (Homo sapiens) (P37231 whole entry, looked up): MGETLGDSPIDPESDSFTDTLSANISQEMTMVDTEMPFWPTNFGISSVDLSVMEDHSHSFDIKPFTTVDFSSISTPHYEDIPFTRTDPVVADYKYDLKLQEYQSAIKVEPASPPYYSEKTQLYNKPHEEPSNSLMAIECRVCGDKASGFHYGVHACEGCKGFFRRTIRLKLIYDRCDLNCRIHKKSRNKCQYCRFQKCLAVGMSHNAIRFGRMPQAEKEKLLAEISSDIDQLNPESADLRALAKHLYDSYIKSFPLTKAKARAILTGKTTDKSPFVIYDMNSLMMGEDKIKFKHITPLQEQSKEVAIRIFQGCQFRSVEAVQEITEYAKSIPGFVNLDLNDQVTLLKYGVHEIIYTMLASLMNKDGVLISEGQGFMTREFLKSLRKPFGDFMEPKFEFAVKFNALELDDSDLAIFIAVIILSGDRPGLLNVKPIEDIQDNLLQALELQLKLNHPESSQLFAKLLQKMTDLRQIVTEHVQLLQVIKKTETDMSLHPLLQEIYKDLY
Outline: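 Compounds are tested as concentration series for inhibition of rosiglitazone-driven (50 nM) reporter expression in GeneBLAzer PPAR-gamma-UAS-bla HEK293 cells. After 16 h at 37 C, CCF4 substrate is added for 2 h at room temperature and blue/green fluorescence is measured.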

[17] = target: Thyroid hormone receptor beta (Homo sapiens) (UniProt P10828); experiment: qHTS assay for small molecule antagonists of thyroid hormone receptor beta signaling (AID 588547; active = well fitted inhibition curve with a large enough effect in the signal ratio, with a control signal flat, not every such curve was filed as active; the % refers to the signal ratio;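 also: cells stimulated with 0.4 nM T3 agonist during compound exposure; % is scaled to controls: 0 for no effect and ±100 for the full control effect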); details: TR-UAS-bla HEK293, beta-lactamase ratio, antagonist mode, 18 h
Chain of Thyroid hormone receptor beta (Homo sapiens) (P10828 whole entry, looked up): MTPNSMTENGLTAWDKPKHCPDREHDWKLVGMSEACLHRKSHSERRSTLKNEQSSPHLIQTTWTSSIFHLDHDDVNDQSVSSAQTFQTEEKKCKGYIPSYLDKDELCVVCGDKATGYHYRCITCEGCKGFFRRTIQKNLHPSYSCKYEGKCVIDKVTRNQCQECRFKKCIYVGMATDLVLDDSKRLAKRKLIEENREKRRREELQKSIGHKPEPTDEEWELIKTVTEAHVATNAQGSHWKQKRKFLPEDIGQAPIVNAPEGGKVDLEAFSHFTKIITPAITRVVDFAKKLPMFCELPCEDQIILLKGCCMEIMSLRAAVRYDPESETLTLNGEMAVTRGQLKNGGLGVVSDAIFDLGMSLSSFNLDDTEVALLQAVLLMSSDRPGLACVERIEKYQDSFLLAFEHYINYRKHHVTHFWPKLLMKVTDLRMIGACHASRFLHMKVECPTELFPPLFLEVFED
Outline: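 TR-UAS-bla GripTite HEK293 cells in 2% charcoal/dextran FBS medium were preincubated 4 h at 37 C, given compound (0.59 nM to 92 uM) plus 0.4 nM T3 (final) for 18 h, then CCF4 for 2 h at RT; Hill fit gave IC50.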

[18] = target: Voltage-gated inwardly rectifying potassium channel KCNH2 (Homo sapiens) (UniProt Q12809); experiment: qHTS Assay for Small Molecule Inhibitors of the Human hERG Channel Activity (AID 588834);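 also: top concentration of the series differs between compounds; % is scaled to controls: 0 for no effect and ±100 for the full control effect; lower thallium flux fluorescence means stronger hERG block; nearly all actives have a fitted effect of over 50% in size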
Chain of Voltage-gated inwardly rectifying potassium channel KCNH2 (Homo sapiens) (Q12809 whole entry, looked up): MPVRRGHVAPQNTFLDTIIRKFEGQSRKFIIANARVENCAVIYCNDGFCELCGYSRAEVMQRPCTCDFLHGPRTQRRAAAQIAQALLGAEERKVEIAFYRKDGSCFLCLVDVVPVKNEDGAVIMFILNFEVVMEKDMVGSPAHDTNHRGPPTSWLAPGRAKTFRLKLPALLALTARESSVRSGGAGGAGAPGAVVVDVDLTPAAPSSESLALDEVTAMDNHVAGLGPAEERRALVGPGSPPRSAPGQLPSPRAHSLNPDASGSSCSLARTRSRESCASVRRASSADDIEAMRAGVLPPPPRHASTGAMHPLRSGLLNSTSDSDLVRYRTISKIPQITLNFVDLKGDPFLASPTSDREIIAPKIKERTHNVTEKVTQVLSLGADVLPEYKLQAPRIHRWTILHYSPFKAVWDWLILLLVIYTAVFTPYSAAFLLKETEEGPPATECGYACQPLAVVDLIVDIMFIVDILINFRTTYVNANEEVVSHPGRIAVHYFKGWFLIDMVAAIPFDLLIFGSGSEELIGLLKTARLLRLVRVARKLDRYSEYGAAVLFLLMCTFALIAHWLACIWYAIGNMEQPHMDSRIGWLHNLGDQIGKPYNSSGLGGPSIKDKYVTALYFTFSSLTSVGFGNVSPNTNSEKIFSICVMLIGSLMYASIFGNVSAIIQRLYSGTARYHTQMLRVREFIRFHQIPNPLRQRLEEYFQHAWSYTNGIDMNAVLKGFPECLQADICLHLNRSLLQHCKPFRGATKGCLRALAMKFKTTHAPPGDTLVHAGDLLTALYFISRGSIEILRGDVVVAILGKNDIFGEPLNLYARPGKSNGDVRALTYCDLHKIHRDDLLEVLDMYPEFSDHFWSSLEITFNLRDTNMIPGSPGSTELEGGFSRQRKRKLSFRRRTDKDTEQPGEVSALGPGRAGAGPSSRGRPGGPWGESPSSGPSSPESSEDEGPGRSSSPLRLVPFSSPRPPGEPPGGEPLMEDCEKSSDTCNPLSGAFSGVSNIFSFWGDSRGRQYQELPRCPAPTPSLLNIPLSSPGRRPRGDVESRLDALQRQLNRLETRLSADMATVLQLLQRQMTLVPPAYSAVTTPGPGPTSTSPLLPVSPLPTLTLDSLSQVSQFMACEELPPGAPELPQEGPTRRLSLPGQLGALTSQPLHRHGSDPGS
Outline: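 Thallium serves as surrogate for K+ influx through BacMam-delivered hERG in U2OS cells. Compounds are added for about 10 minutes after dye loading; stimulation buffer then starts flux, monitored kinetically on FDSS.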

[19] = qHTS assay for small molecule activators of the nuclear factor-kappa B (NF-kB) signaling pathway (AID 651749; active = well fitted activation curve with a large enough effect in the signal ratio; the % refers to the signal ratio; also: % of control where 0% means no effect); details: NF-kB-bla ME-180 cells, beta-lactamase FRET ratio, 16 h; active compounds read high
Outline: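 Human ME-180 cervical cells with an NF-kB-bla construct; compounds added via 23 nL pin transfer, DMSO as vehicle; incubation 16 hr. Reporter activity measured by FRET disruption.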

[20] = target: Tumor necrosis factor (Homo sapiens) (UniProt P01375); experiment: qHTS assay to identify small molecules that stimulate Tumor Necrosis Factor-alpha (TNF-alpha) secretion (AID 651757; active = well fitted curve in the direction sought with a large enough effect in the signal ratio; the % refers to the signal ratio; also: 0% is about no effect)
Chain of Tumor necrosis factor (Homo sapiens) (P01375 whole entry, looked up): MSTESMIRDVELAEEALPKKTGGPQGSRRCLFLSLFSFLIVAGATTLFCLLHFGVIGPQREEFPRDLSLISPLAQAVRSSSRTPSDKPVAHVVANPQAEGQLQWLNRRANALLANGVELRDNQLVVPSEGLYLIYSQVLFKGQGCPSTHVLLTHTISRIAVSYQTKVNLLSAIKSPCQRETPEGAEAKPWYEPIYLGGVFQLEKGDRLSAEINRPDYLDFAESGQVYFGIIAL
Outline: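 Human monocytic THP-1 cells are plated, treated with compound and held at 37 C for 17 hrs. Labeled anti-TNF-alpha antibody mixture is then added; after 3 hr at room temperature, TR-FRET signal reports secreted TNF-alpha.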

O=C(O)c1ccccc1C(c1ccc(O)cc1)c1ccc(O)cc1
inactive: activity change, negative = cytotoxicity [1] 6.19% | Potency [2] | outcome [3] | Potency [4] | Potency [5] | activity change, negative = cytotoxicity [6] 1.41% | activity change, negative = cytotoxicity [7] 8.62% | outcome [8] | caspase-3 activation [9] 1.36% | outcome [10] | outcome [11] | outcome [12] | outcome [13] | outcome [14] | Potency [15] | outcome [16] | activity change % (negative = inhibition) [17] 4.41% and 9.59% | Potency [18] | activation [19] -1.81% and -6.43% | outcome [20]

CC1(C)S[C@@H]2[C@H](NC(=O)COc3ccccc3)C(=O)N2[C@H]1C(=O)O
inactive: outcome [16] | activation [19] -1.54%

O=C1CCc2ccccc2O1
inactive: activity change, negative = cytotoxicity [1] 7.64% | Potency [2] | outcome [3] | Potency [4] | Potency [5] | activity change, negative = cytotoxicity [6] -10.3% | activity change, negative = cytotoxicity [7] 7.71% | outcome [8] | caspase-3 activation [9] 1.5% | outcome [10] | outcome [11] | outcome [12] | outcome [13] | outcome [14] | Potency [15] | outcome [16] | activity change % (negative = inhibition) [17] -1.36% | Potency [18] | outcome [20]

c1ccc2scnc2c1
inactive: activity change, negative = cytotoxicity [1] -2.55% | Potency [2] | outcome [3] | Potency [4] | Potency [5] | activity change, negative = cytotoxicity [6] -4.16% | activity change, negative = cytotoxicity [7] -5.46% | outcome [8] | caspase-3 activation [9] -0.459% | outcome [10] | outcome [11] | outcome [12] | outcome [13] | outcome [14] | Potency [15] | outcome [16] | activity change % (negative = inhibition) [17] 10.2% | Potency [18] | activation [19] -1.1% | outcome [20]

O=S(=O)(O)c1ccccc1
inactive: activity change, negative = cytotoxicity [1] -0.532% | Potency [2] | outcome [3] | Potency [4] | Potency [5] | activity change, negative = cytotoxicity [6] -1.46% | activity change, negative = cytotoxicity [7] 0.153% | outcome [8] | caspase-3 activation [9] 0.148% | outcome [10] | outcome [11] | outcome [12] | outcome [13] | outcome [14] | Potency [15] | outcome [16] | Potency [18] | activation [19] 0.223% | outcome [20]

Cc1cccc(O)c1
inactive: Potency [15] | outcome [16] | activity change % (negative = inhibition) [17] -9.11% and -4.09% | activation [19] -0.103% and -1.79%
